# Pf growth 96h: P. falciparum growth inhibition at 96 hours; P. falciparum luciferase reporter growth, 96 h; 6.9% of 320,000 active; Potency, µM (highest dose often 28.7 µM), for inactives: top-dose activity change, negative = inhibition, hits mostly inhibitors; also: potency is read from the fitted curve at half-maximal effect; % is scaled to controls: 0 for no effect and ±100 for the full control effect
#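 Two parasite generations (96 h, 37 C, 5% CO2) of compound exposure in infected erythrocytes (0.05% parasitemia, 2% hematocrit). Luciferase-reporter P. falciparum; decreased luminescence indicates inhibited growth, aimed at apicoplast-acting delayed death.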
# HCMV inh: blocks human cytomegalovirus replication; HFF cells, HCMV-luciferase reporter, 72 h; active compounds read low; activity change, negative = inhibition, % at 57.5 µM; 4.5% of 410,000 active; AID 1259415; in the data active = activity change below about -60%; inconclusive = no clear call, values can overlap the other calls; inactive = above about -39%; also: % is scaled to controls: 0 for no effect and ±100 for the full control effect
#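 Human foreskin fibroblasts infected with luciferase-reporter HCMV at MOI 1 PFU/cell, compounds at two doses. Luciferase measured 72 h post infection; normalized to buffer-only basal and Salinomycin (10uM) controls.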
# Pf growth 48h: P. falciparum growth inhibition at 48 hours (one generation). P. falciparum luciferase growth in erythrocytes, 48 h. Potency, µM (series often up to 28.7 µM), inactives show top-dose activity change, negative = inhibition, actives largely listed as inhibitors. 5.9% of 310,000 active. AID 504832; also: potency is read from the fitted curve at half-maximal effect; % is scaled to controls: 0 for no effect and ±100 for the full control effect
#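 Erythrocytes infected with P. falciparum carrying an integrated firefly luciferase reporter (2% hematocrit, 0.1% parasitemia final) were exposed to compounds in RPMI 1640 with 0.5% Albumax at 37 C, 5% CO2. Growth inhibition was scored as reduced luminescence.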
# CHX counter: counter-screen for Shiga toxin inhibitors: cycloheximide protein synthesis inhibition; cell reporter, cycloheximide protein synthesis inhibition counterscreen; AID 2314; 12% of 300,000 active; max response, %; in the data active = max response mostly above about 13%, no sharp cut-off; inactive = mostly below about 14%; also: read at 38.3 µM for the half of the compounds with a filed dose; 0% is about no effect
# Shiga inhibitor: Shiga toxin inhibition | 9.2% of 290,000 active | inhibition, % at 38.7 µM | Vero cells, Shiga toxin protein synthesis inhibition reporter; in the data active = inhibition mostly above about 28%, no sharp cut-off; inactive = mostly below about 43%; also: 0% is about no effect
# * = called active by the depositor; ? = inconclusive; . = no result shown; [ ] = remark or other dose. The list is not random: actives were taken first. Their share in the collection is about 20%. Unless noted, calls follow the shape of the dose curve; as a rule, active = well fitted inhibition curve with a large enough effect; inconclusive = small, poorly fitted or top-dose-only effect, or another doubt; inactive = no such curve, though single readings can be large or run the other way.
SMILES,Pf growth 96h,HCMV inh,Pf growth 48h,CHX counter,Shiga inhibitor
O=C(N/N=C/c1ccc[nH]1)c1ccc(Cl)cc1,-4.7%,?,54.1%,34.0*,39.4*
O=C(Nc1cccc(Cl)c1)N1CCN(Cc2ccccc2)CC1,-13.0%,47.4,59.3%,21.2*,41.3*
O=S(=O)(/N=C(/Nc1cccc2ccccc12)c1ccccc1)c1ccccc1,155.2%,-15.6,?,-2.7,12.3
CCCn1c(N2CCN(CC(=O)c3c(C)n(C)c4ccc(OC)cc34)CC2)nc2c1c(=O)[nH]c(=O)n2C,2.08µM*,-36.6,?,-1.8,-16.0
O=[N+]([O-])c1cc(S(=O)(=O)N2CCCC2)ccc1N/N=C/c1ccccn1,?,26.6,2.9%,51.0,13.0
CCOC(=O)[C@H]1[C@H]2COc3ccc(OC)cc3[C@@H]2N2C(=O)c3ccccc3NC(=O)[C@@]12C,?,-80.0*,?,.,.
CN(C)C(=S)Nc1ccc2ccccc2c1,21.5%,-10.8,16.0%,10.8,16.4
Cc1ccc(C(=O)OCC(=O)c2cc(C)n(CC3CCCO3)c2C)cc1 (centres undefined),102.7%,10.0,103.3%,40.0*,107.5*
COc1ccc(NC(=S)NC(=O)c2csnn2)cc1,32.0%,?,-5.1%,1.5,11.7
CCC(=O)NC(=S)Nc1ccc(N2CCN(C(=O)c3ccc(Cl)cc3)CC2)cc1,11.7µM*,-33.2,?,2.9,19.4
CCOC(=O)c1nc2ccccc2c(=O)[nH]1,44.5%,-19.4,51.1%,36.6*,54.3*
O=C(Cn1cnc2ccccc2c1=O)N1CCN(S(=O)(=O)c2ccc(F)cc2)CC1,?,-31.3,?,.,.
CCC(C(=O)NC1CCCCC1)n1nc(C)c2sc3ccccc3c2c1=O (centres undefined),.,3.4,.,.,.
Cn1cccc1C(=O)C(=O)Nc1cccc(Cl)c1Cl,291.5%,155.8,138.2%,11.7,10.1
O=C(NCCc1ccc(F)cc1)C(=O)NCC1CCCN1S(=O)(=O)c1ccccc1 (centres undefined),?,-34.1,?,.,.
CCS(=O)(=O)N1Cc2ccccc2CC1C(=O)N(C)CC(=O)Nc1ccc(F)c(F)c1F (centres undefined),5.1%,-23.3,9.7%,.,.
Cc1cccc(N2CCN(Cc3cc(=O)oc4cc(C)ccc34)CC2C)c1 (centres undefined),.,-65.6*,.,.,.
COc1ccc(OC)c(Nc2nc(-c3sc(NC(=O)CC(C)C)nc3C)cs2)c1,10.4µM*,?,6.57µM*,1.8,-10.3
c1ccc(CN2CCC(N3CCC(N4CCCCCC4)CC3)CC2)cc1,8.28µM*,.,13.1µM*,4.7,-20.9
COC(=O)C1=C(C)N(Cc2cccc(C(F)(F)F)c2)C(=NCc2ccc(C(F)(F)F)cc2)NC1c1cccc(F)c1 (centres undefined),.,-98.9*,.,.,.
Cc1cccc(C(C(=O)NC2CCCCC2)N(Cc2cccnc2)C(=O)c2csnn2)c1 (centres undefined),?,-22.1,?,-1.3,-14.0
NC(=O)c1c(NC(=O)c2nc(SCc3ccccc3F)ncc2Cl)sc2c1CCCC2,.,9.2,.,.,.
CC(C)C(C(=O)O)N1C(=O)/C(=C/c2ccc(Br)cc2)SC1=S (centres undefined),.,.,.,26.8*,20.7*
Cc1ccc(S(=O)(=O)N2CCN(CC(=O)N/N=C\c3ccc(O)c(O)c3)CC2)cc1,-21.9%,4.6,-13.7%,-1.6,24.3
CCOC(=O)c1c(-c2ccccc2)csc1NC(=O)c1ccc(S(=O)(=O)N2CCOCC2)cc1,1.7%,-25.9,19.1%,-1.0,-9.0
SMILES,Pf growth 96h,HCMV inh,Pf growth 48h,CHX counter,Shiga inhibitor
COc1ccc(OC)c(C(=O)CCCC(=O)c2cc(OC)ccc2OC)c1,?,-61.5*,?,1.2,2.5
CC(=O)N1c2c(cc(Br)cc2S(=O)(=O)NCc2cccnc2)CC1C (centres undefined),20.9%,41.4,8.7%,3.3,-4.6
COc1ccc(C)c2sc(=NC(=O)c3cccc(N4C(=O)CCC4=O)c3)n(C)c12,12.6%,0.0,45.4%,20.2*,27.2
Cc1ccc(SCC(=O)NCc2ccncc2)cc1,85.6%,-28.2,-0.6%,-1.8,-8.3
CCCSc1ccc([C@@H]2[C@H]3C(=O)N(CC)C(=O)[C@H]3[C@]3(C(=O)OC)CCCN23)cc1OC,?,3.7,?,.,.
Cc1cccc(NC(=O)CC2NCCNC2=O)c1 (centres undefined),4.1%,-1.9,.,24.1*,38.6
CC(C)c1ccc2[nH]c(O)c(N=NC(=S)NCCc3ccccc3)c2c1,9.28µM*,?,?,-0.7,-7.7
Cc1ccc(C)c(NC(=O)N2CCc3cc(S(=O)(=O)N4CCC(C)CC4)ccc32)c1,.,16.5,.,.,.
CCOc1ccc(N=C2C(=O)N(CN3CCOCC3)c3ccccc32)cc1,13.1µM*,28.0,3.8%,15.1,60.5
CC1CCC2C(=O)N(c3cccc(C(=O)Nc4ccc(F)cc4)c3)C(=O)C2C1 (centres undefined),15.9%,6.5,-24.1%,-3.6,-4.9
COc1ccc(C)c2sc(=NC(=O)c3ccc(C(C)=O)cc3)n(C)c12,340.0%,-5.1,274.1%,38.0*,66.7*
CNC(=S)N/N=C/c1ccc2c(c1)OCCO2,58.1%,-24.2,46.5%,36.4*,72.7*
O=C1CC(NCCN2CCOCC2)C(=O)N1Cc1ccc(N2CCCC2=O)cc1 (centres undefined),4.15µM*,8.4,4.7%,1.5,-5.7
CSc1ccc(Cl)c(C(=O)NC2CCCC2)c1,-0.9%,-33.8,6.0%,-2.5,9.7
Cc1cc(C)n2nc(SCC(=O)c3cccs3)nc2n1,27.5%,54.3,2.5%,14.4,11.3
COc1ccc(C(=O)/C=C/Nc2c(C)n(C)n(-c3ccccc3)c2=O)c(OC)c1,?,-4.0,-17.8%,-1.9,-5.0
COc1ccc(-c2cc(-c3ccccc3)nc(NN)n2)cc1OC,?,28.1,?,16.7*,34.6
c1ccc(CNc2nc(CN3CCOCC3)nc3scc(-c4ccccc4)c23)cc1,?,-0.2,?,-1.6,-10.5
COc1cc(NC(=O)CSc2ncc3c(n2)-c2ccc(Cl)cc2N(Cc2ccccc2)S3(=O)=O)cc(OC)c1,.,-6.3,.,.,.
CC(C)c1ccc(/C=C/C(=O)NC(=S)NN2CCOCC2)cc1,11.7µM*,-98.0*,9.7%,17.4*,15.0
Cc1ccc(-c2nnc(NC(=O)c3ccc([N+](=O)[O-])o3)o2)c(C)c1,12.8%,?,-4.3%,.,.
CC(O)Cc1cn(CC(=O)N2CCN(C(=O)OC(C)(C)C)CC2)nn1 (centres undefined),81.8%,5.7,40.9%,-2.0,-11.5
CC(=O)Nc1nc(COc2ccccc2)cs1,?,99.9,172.8%,43.6*,64.3*
COc1cc(C(=O)OCC(=O)Nc2ccc(OC(F)F)cc2)cc(OC)c1OC,0.0%,-10.8,7.5%,3.6,30.8
O=C(NCCc1c[nH]c2ccccc12)C(=O)NCC1OCCCN1S(=O)(=O)c1ccccc1 (centres undefined),?,?,9.28µM*,-1.2,3.6
CCC(C)NCCCOc1c(C)cc(C)cc1Br (centres undefined),360.1%,?,?,-3.8,-8.6
CCN1CCN(C(=O)c2ccc(OC3CCN(CCc4ccccc4)CC3)cc2)[C@@H](C)C1=O,3.7µM*,-34.8,?,-4.8,-4.7
CC(C)(C)c1ccc(C(=O)Nc2ccc(F)cc2)s1,4.5%,-16.8,31.3%,39.5*,70.7*
C/C=C(\C)C(=O)NCCN1C2=NC[C@H](C(C)C)N2C[C@@H]1Cc1ccc(OC)cc1,90.5%,5.6,48.2%,-1.6,1.2
CCC(C)(C)n1nnnc1C(c1ccc(C)cc1)N1CCN(Cc2cccnc2)CC1 (centres undefined),-3.9%[5.75 µM],-10.1,13.1µM*,-7.1,-19.4
